Results published in PubChem BioAssay AID602393 (Broad Institute, 2012).
About 7,000 (2%) of roughly 350,000 compounds were called active. The sample holds actives, similar compounds and a random draw of the others, so the mix is not that of the screen. Unmarked numbers belong to inactive results. No stated cut-off is given here; in the data, active means activation above about 40%; inconclusive means no clear call, values can overlap the other calls; inactive means below that.

Assay: raisers of Bmi1 knock-in reporter signal – mouse ES cells, Bmi1 luciferase knock-in, single point, esBAF inhibitor project, primary screen (AID 602393);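 further: 0% = median of the plate's neutral control wells and 100% = double that signal; a rise in the Bmi1 reporter signal indicates esBAF inhibition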
Conditions: 24 h, at 12.5 µM, hits give high values, 100% = twice the neutral-well signal

Row | SMILES | reporter increase
1 | Cc1ccc(-n2c(SCC(=O)N3CCC(C(=O)O)CC3)nc3ccccc3c2=O)cc1C | 42% (active)
2 | Cc1ccnc(NC(=O)CNC(=O)c2ccccc2)c1 | 20.5%
3 | CC=Cc1ccc2n(c1=O)C[C@H]1[C@H](CO)[C@@H](C(=O)NC3CCCC3)N(Cc3ccncc3)[C@@H]21 (mixture of isomers) | -6.02%
4 | CCOc1ccc(C(=O)Nc2c3c(nn2-c2ccccc2)CS(=O)(=O)C3)cc1 | -0.973%
5 | c1ccc(CCc2ccccn2)cc1 | 16.6%
6 | NS(=O)(=O)c1ccc(NS(=O)(=O)/C=C/c2ccccc2)cc1 | -2.76%
7 | CC(=O)Nc1ccc(/C=N/NC(=O)c2cccs2)cc1 | 48.3% (active)
8 | O=C(Nc1ccccc1)c1ccc2nsnc2c1 | 28.4%
9 | CCC(=O)Nc1ccc2c(c1)OC[C@H](C)N(Cc1ccccc1F)C[C@H](C)[C@@H](OC)CN(C)C2=O | 0.435%
10 | Cc1ccc(S(=O)(=O)/N=C(/Nc2ccc3[nH]c(=O)[nH]c3c2)c2ccccc2)cc1 | 3.61%
11 | CCOC(=O)c1cc(-c2sc(NC(=O)c3ccccc3)nc2C)n(CCO)n1 | 12.3%
12 | O=C(C[C@@H]1CC[C@@H]2[C@H](COC[C@H](O)CN2Cc2cccc(C(F)(F)F)c2)O1)NCc1ccc(F)cc1 | -1.09%
13 | CC(C)(C)NC(=O)c1cc(NC(=O)c2ccco2)cc(NC(=O)c2ccco2)c1 | -7.07%
14 | Cc1cccc(-c2nc3ccc(C(=O)NCCN4CCN(C)CC4)cc3nc2-c2cccc(C)c2)c1 | -7.08%
15 | COc1ccc(C(=O)Nc2ccc(C3(C#N)CCCC3)cc2)cc1OC | 44% (active)
16 | COc1ccc(C2=Nc3ccccc3NC(=O)C2N(C(=O)c2cc3ccccc3[nH]2)c2ccccc2)cc1 (configuration not stated) | 47.8% (active)
17 | CNC(=O)C[C@H]1CC[C@@H]2[C@@H](COc3ccc(NC(=O)c4ccc(F)c(F)c4)cc3C(=O)N2C)O1 | 0.615%
18 | C[C@@H]1CN([C@H](C)CO)C(=O)c2cc(-c3cccc(C#N)c3)cnc2O[C@H]1CN(C)C(=O)C1CCC1 | -9.7%
19 | CN1CCN(C(=O)C[C@H]2C[C@@H]3c4cc(NC(=O)NC5CCCC5)ccc4O[C@@H]3[C@@H](CO)O2)CC1 | -0.346%
20 | C[C@@H]1CCCCO[C@H](CN(C)C(=O)NC2CCCCC2)[C@H](C)CN([C@@H](C)CO)C(=O)c2cc(NC(=O)Nc3ccc(F)cc3)ccc2O1 | 3.4%
21 | Cc1ccc(Nc2nc(C)cc(C)c2C(N)=O)cc1 | -0.241%
22 | COc1ccc(-c2ccc([C@@H]3[C@@H](CO)N4CCCCN(C(=O)NC(C)C)C[C@H]34)cc2)cc1 | -0.595%
23 | CN(C)CC(=O)N[C@@H]1CC[C@H](CC(=O)NCc2ccc(Cl)cc2)O[C@H]1CO | 2.07%
24 | Cc1ccc(SCC(=O)NC(=O)NCc2ccco2)c(C)c1 | -6.07%

Row | SMILES | reporter increase
25 | O=C(Cc1ccccn1)N1[C@@H]2CNc3ccccc3[C@@H]2[C@@H]1CO | -1.83%
26 | C[C@H](CO)N1C[C@H](C)[C@@H](CN(C)Cc2ccccn2)Oc2ncc(-c3cccc(F)c3)cc2C1=O | 0.648%
27 | C[C@@H]1CN([C@H](C)CO)S(=O)(=O)c2ccc(C#CCN(C)C)cc2O[C@@H]1CN(C)C(=O)C1CCCCC1 | -0.287%
28 | COc1ccc(CN(C)C[C@H]2OCCCC[C@@H](C)Oc3ccc(NS(C)(=O)=O)cc3C(=O)N([C@@H](C)CO)C[C@H]2C)cc1 | -3.35%
29 | CCCCSc1nnc(-c2ccc(C)cc2)o1 | 17.9%
30 | COc1cccc(NC(=O)CC2C(=O)NCCN2C(=S)Nc2ccc(F)cc2)c1 (configuration not stated) | 3.78%
31 | COc1cc(NC(=O)CCNC(=O)Cn2ccc3ccccc3c2=O)cc(OC)c1OC | 52.2% (active)
32 | C[C@H](CO)N1C[C@H](C)[C@H](CN(C)C(=O)c2ccncc2)Oc2cc(C#CC3(O)CCCC3)ccc2S1(=O)=O | 2.01%
33 | O=C(Cc1ccccc1)N/N=C/c1ccc(Cl)cc1Cl | 3%
34 | C[C@@H]1CN([C@@H](C)CO)C(=O)Cc2cc(NS(=O)(=O)c3ccc(Cl)cc3)ccc2O[C@H]1CN(C)CC1CCCCC1 | 3.84%
35 | C[C@H](O)C#Cc1ccc2c(c1)O[C@H](CN(C)C)[C@@H](C)CN([C@H](C)CO)S2(=O)=O | -3.76%
36 | Cc1ccc(Cc2c(-c3ccco3)nc3ccc(Cl)cn23)cc1 | -7.76%
37 | NS(=O)(=O)c1ccc(CCNC(=O)c2ccc(Cl)cc2[N+](=O)[O-])cc1 | 0.338%
38 | O=c1c2c(nc3n1CCCCC3)sc1c(O)cccc12 | -22.9%
39 | CCC(=O)N(C)C[C@@H]1Oc2cc(-c3ccc(C#N)cc3)ccc2S(=O)(=O)N([C@@H](C)CO)C[C@@H]1C | 2.37%
40 | COCC(=O)Nc1ccc2c(c1)OC[C@H](C)N(Cc1ccccc1OC)C[C@@H](C)[C@@H](OC)CN(C)C2=O | 0.256%
41 | O=C(CCNC(=O)c1ccccc1)Nc1nc2ccccc2s1 | 59.5% (active)
42 | O=C(CSc1nc2ccccc2[nH]1)c1cccs1 | 79.4% (active)
43 | COc1cccc(NC(=O)Nc2ccc3c(c2)C(=O)N(C)C[C@H](OC)[C@@H](C)CN[C@@H](C)CO3)c1 | 2.37%
44 | C[C@H](CO)N1C[C@H](C)[C@@H](CN(C)S(=O)(=O)c2ccc(Cl)cc2)Oc2ccc(NS(C)(=O)=O)cc2CC1=O | -2.32%
45 | CCc1nnc(SCc2cccc(F)c2)nc1CC | -1.92%
46 | C1=C(CCNc2ncnc3c2cnn3-c2ccccc2)CCCC1 | 69.7% (active)
47 | O=C(c1ccco1)N1CCN(C(=O)c2ccc(COc3ccc(F)cc3)o2)CC1 | -8.59%
